Common to all, as to experiment: NCI-60 one-dose screen, 48 h (100 = growth as untreated, 0 = no growth, -100 = all killed)
Holding throughout (details): 10 µM unless noted

The subject of test [1] is SR leukemia.
For test [2], the system named is RPMI-8226 leukemia.
The test system of test [3] is OVCAR-8 ovarian.
The test system of test [4] is OVCAR-5 ovarian.
Test [5] relates to OVCAR-4 ovarian.
The test system of test [6] is SK-OV-3 ovarian.
In test [7] the test system is IGROV1 ovarian.
Test [8] relates to OVCAR-3 ovarian.
Test [9] deals with HS 578T breast.
The test system of test [10] is NCI/ADR-RES ovarian.
In test [11] the test system is T-47D breast.
For test [12], the system named is BT-549 breast.
For test [13], the system named is MDA-MB-435 melanoma.
The test system of test [14] is SW-620 colon.
Test [15] deals with MCF7 breast.
In test [16] the test system is HCT-116 colon.
The test system of test [17] is HCC-2998 colon.
Test [18] deals with KM12 colon.

For nine compounds, growth results are on record in PubChem BioAssay (NCI).

SMILES strings stand for the structures. About 83,000 compounds went through this panel and 20% of them were active in at least one assay; those are over-represented in the sample as a whole.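 Treatment: one concentration, 48 hours, 96-well format. Scoring: percent growth, with anything below 10 considered active.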 Unmarked numbers belong to inactive results. Calls of active or inactive are those of the source.

On to `O=C1c2cc3c(cc2-c2c1c1cc(Cl)c(Cl)cc1c(=O)n2CCCn1ccnc1)OCO3`, for which the growth in [1] was -13.4% (active); in test [2], -0.183% (active); in test [3] it was 8.55% (active); in test [4], 25.9%; in [5], 30.1%; in test [6], -3.8% (active). The growth is 24.4% in test [7]; 5.18% (active) in test [8]; 66.7% in [9]; 4.47% (active) in test [10]; 0.538% (active) in [11]; 19.1% in test [12]. Moreover, the growth is 18.5% in test [13]; 25.6% in test [14]; 1.23% (active) in test [15]; 3.49% (active) in test [16]; 28.6% in test [17]; 6% (active) in test [18].
In the case of `Cc1cc(=O)oc2cc(Oc3nc(-c4cccs4)cn4c(-c5cccs5)cnc34)ccc12`, the growth is 45.6% in test [1]; 70.3% in test [2]; 52.5% in test [3]; 93.8% in test [4]; 54.1% in test [5]; 90.6% in [6]. Further, the growth in test [7] was 79.2%; in test [8] it was 68%; in test [9], 67.6%; in [10], 53.4%; in [11] it was 54.7%; in [12], 25%. Moreover, the growth in [13] is 61.3%; in test [14], 56.7%; in test [15] it was 59.9%; in test [16], 58.7%; in test [17] it was 78.1%; in test [18], 59.6%.
For the compound `CC(=O)OCC(=O)C1CCC=CC1OC(C)=O` (configuration not stated), the growth in [1] is 98.9%; in test [2], 100%; in test [3] it was 97.2%; in test [4], 104%; in test [5], 94.4%; in [6], 87.9%. Also, the growth in [7] is 102%; in [8] it was 107%; in test [9], 110%; in [10], 100%; in test [11], 87.8%; in [12], 103%. For the same compound, the growth is 98.3% in test [13]; 111% in test [14]; 105% in test [15]; 100% in [16]; 102% in test [17]; 99.7% in test [18].
As for `C=C1CCC2C3(C)COC(c4ccccc4Br)OC3CCC2(C)C1C/C=C1/C(=O)OCC1OC(C)=O` (configuration not stated), the growth was -40.9% (active) in test [1]; -47% (active) in [2]; -36.2% (active) in test [3]; -38.3% (active) in test [4]; -62.2% (active) in [5]; 52.7% in [6]. Further, the growth in test [7] was -9.12% (active); in test [8] it was -88.8% (active); in [9] it was -30.9% (active); in test [10], -3.45% (active); in test [11], -68.9% (active); in [12], -74.2% (active). The growth in [13] is -38.6% (active); in test [14], -73.1% (active); in test [15] it was -68.9% (active); in test [16], -91% (active); in [17] it was 55.4%; in test [18] it was -56.7% (active).
As to `CCOC(=O)Cc1cnn(C)c1NC(=O)c1ccc(Cl)cc1NC(C)=O`, the growth in test [1] is 104%; in [2], 102%; in [3], 99.8%; in [4], 99.3%; in test [5], 110%; in [6], 102%. Moreover, the growth in test [7] was 105%; in [8], 108%; in test [9] it was 97%; in test [10], 106%; in [11] it was 103%; in [12], 93.2%. The growth in test [13] is 99.4%; in test [14], 105%; in [15], 106%; in test [16], 101%; in test [17], 107%; in test [18] it was 102%.
`O=C(NCc1cccc(C(F)(F)F)c1)[C@H](CCC(=O)N1CCN(C2CCCCC2)CC1)N1C(=O)[C@@H](N2C(=O)OC[C@@H]2c2ccccc2)[C@H]1/C(Cl)=C/c1ccccc1`: the growth was -36.3% (active) in test [1]; 14.1% in [2]; 64.3% in test [3]; 87% in test [4]; 51.6% in test [5]; 56% in test [6]. Further, the growth in test [7] is 36.8%; in test [8], 47.6%; in test [9], 50%; in test [10], 35.7%; in test [11], 61.3%; in test [12], 60.1%. Further, the growth is 52.1% in test [13]; 74.9% in test [14]; 29.6% in [15]; 34.3% in test [16]; 31.9% in [17]; 34.5% in test [18].
In the case of `C=C1CC2(OC1=O)C(=O)Nc1ccccc12` (configuration not stated), the growth is 5.16% (active) in test [1]; 24.4% in test [2]; 89.4% in [3]; 66% in test [4]; 37.3% in test [5]; 115% in [6]. The growth was 63% in [7]; 6.75% (active) in [8]; 83.1% in test [9]; 66.5% in test [10]; 37.3% in [11]; 75.3% in test [12]. Also, the growth in test [13] was 49.7%; in test [14] it was 4% (active); in [15], 16.4%; in test [16] it was 31.4%; in [17] it was 90.1%; in [18], 97.3%.
For `COc1cc(C#N)cc(OC)c1OCCN(CCOc1c(OC)cc(C#N)cc1OC)S(=O)(=O)c1ccc(C)cc1`, the growth is 106% in [1]; 90.6% in test [2]; 54.1% in test [3]; 108% in test [4]; 107% in test [5]; 119% in test [6]. Further, the growth in [7] was 77.3%; in [8], 118%; in test [9], 99%; in test [10], 95.9%; in test [11], 96.3%; in test [12] it was 107%. Also, the growth in test [13] is 114%; in test [14], 99.6%; in test [15], 108%; in test [16], 81.6%; in test [17], 94.8%; in [18], 108%.
`O=C1Nc2ccccc2/C1=C/C(=N/c1nnc(-c2ccc(Cl)cc2)s1)c1ccccc1`: the growth is -27.6% (active) in test [1]; -14.4% (active) in [2]; 10.4% in test [3]; 72.6% in test [4]; 57.3% in [5]; 75.9% in test [6]. Moreover, the growth in [7] was 21%; in test [8], -70.1% (active); in test [9] it was 80.1%; in [10], 41%; in test [11] it was 65.9%; in test [12] it was 31.9%. In addition, the growth in test [13] was 41.7%; in test [14] it was -52.6% (active); in test [15], 28.5%; in test [16], -58.5% (active); in [17], 99.8%; in test [18], 66.4%.
